An excerpt weighted towards active compounds, which were near 2.6% of everything screened.
CF NFkB inh – blocks PAF-induced NF-kB reporter in cystic fibrosis cells; KKLEB NF-kB-GFP reporter, GFP fluorescence overnight; inhibition, % at 5 µM; actives 0.86% (n = 360,000); AID 588850;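 active means at least 50% inhibition at 5 µM, scaled per plate between neutral and stimulator controls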;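 further: PAF is a Pseudomonas aeruginosa culture filtrate used as stimulus; plate controls were PAF-stimulated DMSO wells for no effect and unstimulated DMSO wells for full effect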
LGR2 inh – Drosophila LGR2 receptor signaling inhibition. actives 0.35% (n = 380,000). inhibition, % at 9.99 µM. HEK293 LGR2, CRE-luciferase, bursicon-stimulated, 4 h;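 active means drop in luminescence signal, shown as inhibition above about 50% in the replicate tests, limit read from the data, passing the limit was not always enough; inconclusive means probably only some replicates passing the limit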;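 further: agonist challenge used bursicon conditioned medium at about half maximal strength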
TROY signal inh – inhibitors of TROY-dependent NF-kB signaling; Q293 LMP1-TROYcd NF-kB luciferase reporter, 4 h; inhibition, % at 10 µM; actives 0.98% (n = 360,000); AID 1347056;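 active means compounds whose plate-normalised and pattern-corrected inhibition of the luciferase reporter signal at the single screening dose is 50% or more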
TWEAK-Fn14 inh – blocks TWEAK-Fn14 interaction in a reporter cell assay | actives 2% (n = 360,000) | TWEAK-stimulated Fn14 reporter cells, luciferase luminescence, 8 h | AID 1159606 | inhibition, % at 10 µM; in the data active means inhibition above about 50%
KKLEB cytotox – counter-screen for CF NF-kB inhibitors: cytotoxicity; KKLEB CF airway cells viability, ATPlite luminescence, overnight; hits give low values; cells stimulated with P. aeruginosa culture filtrate; activity change (cytotoxicity), % at 5 µM; actives 0.36% (n = 360,000); AID 602141;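 active means corrected activity change at or below -50% at 5 µM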
EWS-Fli inh – EWS/Fli transcriptional activity inhibition; A673 NR0B1-luciferase reporter, viability-normalised; actives 0.67% (n = 350,000); inhibition, % at 12.6 µM;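 active means mean inhibition of at least 50% after viability correction, with every replicate also passing that limit; inconclusive means mean reaches 50% but only one of two replicates passes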;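 further: firefly luciferase signal divided by Alamar Blue viability fluorescence both relative to DMSO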
An asterisk follows results filed as active; ? = inconclusive; . = no result given.

SMILES	CF NFkB inh	LGR2 inh	TROY signal inh	TWEAK-Fn14 inh	KKLEB cytotox	EWS-Fli inh
Cc1cc(OCC(=O)OCC(=O)c2c(N)n(C)c(=O)n(C)c2=O)ccc1Cl	-19	1	15	86*	-10	-10
CCc1nnc(NC(=O)c2ccc(Cl)c(S(=O)(=O)N3CCc4ccccc43)c2)s1	14	.	61*	-9	4	.
COCC(=O)N1CC2(C1)CN(Cc1ccccc1Cl)[C@@H](CO)c1c2c2ccc(OC)cc2n1C	.	12	.	.	.	1
Cc1ccc(C(=O)Nc2ccc3c(c2)OCCO3)c(C)c1	-19	93*	59*	85*	-29	79*
O=c1c2cc(C(F)(F)F)ccc2sn1-c1ccccc1	51*	-54	32	44	-10	-12
COc1ccc(OC)c(/C=N/n2c(C)nc3ccccc3c2=O)c1	5	0	-30	-14	-6	-8
O=[N+]([O-])c1cc(C(F)(F)F)cc([N+](=O)[O-])c1NCCNC(=S)Nc1ccc(Cl)c(Cl)c1	42	29	58*	22	-29	7
Cc1cccc(OCC(=O)NCC(=O)N=Nc2c(O)[nH]c3ccc([N+](=O)[O-])cc23)c1	-44	3	-12	-1	1	9
O=C(N/N=C/c1cn(-c2ccccc2)nc1-c1cc2ccccc2o1)c1ccncc1	-10	-22	28	70*	-8	.
CO[C@@H]1CN(C)C(=O)c2ccc(NC(=O)C3CC3)cc2OC[C@@H](C)N(C)C[C@@H]1C	.	19	.	.	.	9
N#Cc1ccc(-c2csc(NC(=O)/C=C/c3cccs3)n2)cc1	4	23	59*	48	0	.
C[C@@H]1CN([C@H](C)CO)C(=O)c2cccc(N(C)C)c2O[C@@H]1CN(C)C(=O)Nc1cccc2ccccc12	.	11	.	.	.	4
O=C(C[C@@H]1C=C[C@@H](NC(=O)C2CC2)[C@@H](CO)O1)Nc1ccccc1	.	-5	.	.	.	-4
C[C@H]1CN([C@@H](C)CO)C(=O)Cc2cc(NC(=O)CCC(F)(F)F)ccc2O[C@@H]1CN(C)C(=O)Nc1ccccc1	.	-11	.	.	.	0
O=C(O)c1ccc(Nc2nc3c(s2)CCCC3)cc1	-1	?	23	91*	-1	67*
O=[N+]([O-])c1ccc(Sc2nc3ccccc3o2)c([N+](=O)[O-])c1	68*	97*	23	58*	-42	63*
COc1ccc(N=C2S/C(=C\c3ccc(N4CCOCC4)o3)C(=O)N2CCc2c[nH]c3ccccc23)cc1	-9	.	16	97*	-16	.
Cc1ccc(S(=O)(=O)NCC[C@@H]2CC[C@H](NC(=O)Nc3cccc(F)c3)[C@H](CO)O2)cc1	.	-7	.	.	.	4
c1ccc(-c2cc(-c3nc(-c4ccccn4)no3)c3ccccc3n2)cc1	-24	.	-4	22	2	.
NS(=O)(=O)c1ccc(N/N=C2/CCCc3ccccc32)c([N+](=O)[O-])c1	-6	-1	2	-41	1	-4
COc1ccc(C)cc1NC(=O)ON=C1CCCCC1	16	-8	-6	-19	-19	-1
c1ccc(-c2nc(-c3ccccn3)no2)cc1	-4	87*	73*	94*	-17	.
Cc1ccc(S(=O)(=O)N(C)C[C@H]2OCCCC[C@H](C)Oc3ccc(NC(=O)Nc4ccccc4)cc3C(=O)N([C@H](C)CO)C[C@H]2C)cc1	.	-8	.	.	.	0
CCCCNC(=S)NNC(=O)c1c(Cl)c(C)nn1C	22	7	-6	-25	7	71*
C[C@@H]1CN([C@H](C)CO)C(=O)c2cc(NC(=O)CCCN(C)C)ccc2O[C@@H](C)CCCCO[C@H]1CN(C)C(=O)Nc1ccccc1	.	11	.	.	.	-7
O=c1oc2ccccc2cc1-c1nc2c(s1)CCCC2	-13	43	66*	84*	-19	60*
COc1ccc(-c2cc3cc4c(cc3cn2)OCO4)cc1	-31	65*	17	54*	-15	-8
CS(=O)(=O)Nc1cccc(NC(=O)C2Cc3c(-c4cccc(F)c4)ccnc3O2)c1 (stereo not given)	-11	1	25	-20	-13	64*
O=C(N/N=C/c1cn(-c2ccccc2)nc1-c1cccnc1)c1cccnc1	-7	-13	8	-4	3	-4
